Results on 61 molecules are retold here after PubChem BioAssay AID518 (Sanford-Burnham Center for Chemical Genomics, 2006).

Among all 64,000 compounds or so, about 55 (0.09%) were called active. Not all results are given here. Unmarked numbers belong to inactive results. No rule for the calls is given here.

In the assay the target is Alkaline phosphatase, tissue-nonspecific isozyme (Homo sapiens) (UniProt P05186). In words: human TNAP enzyme inhibitors, biochemical, luminescent (AID 518).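 Also: plate controls were vehicle for no effect and reference inhibitor for full effect.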 The following applies: purified TNAP enzyme, luminescent substrate readout; at 20 µM; stronger effect = higher value.
Alkaline phosphatase, tissue-nonspecific isozyme (Homo sapiens), sequence (P05186 whole entry, looked up): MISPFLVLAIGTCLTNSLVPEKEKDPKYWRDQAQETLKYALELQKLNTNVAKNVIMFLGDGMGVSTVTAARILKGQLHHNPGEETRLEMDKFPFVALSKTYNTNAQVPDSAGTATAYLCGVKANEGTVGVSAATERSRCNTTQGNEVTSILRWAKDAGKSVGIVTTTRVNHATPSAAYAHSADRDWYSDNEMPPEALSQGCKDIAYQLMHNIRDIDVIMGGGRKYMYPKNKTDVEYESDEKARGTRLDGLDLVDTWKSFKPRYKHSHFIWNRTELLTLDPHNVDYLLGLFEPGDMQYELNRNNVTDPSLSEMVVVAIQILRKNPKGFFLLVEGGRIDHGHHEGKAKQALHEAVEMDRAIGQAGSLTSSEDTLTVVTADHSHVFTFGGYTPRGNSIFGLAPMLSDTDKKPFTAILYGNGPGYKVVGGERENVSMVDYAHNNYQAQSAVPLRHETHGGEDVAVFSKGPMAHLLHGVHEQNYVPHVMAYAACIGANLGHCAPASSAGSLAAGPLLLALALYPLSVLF
For the molecule `Cc1ccc(N(CC(=O)N2CCN(c3ccc(F)cc3)CC2)S(=O)(=O)c2c(C)nn(C)c2C)cc1`, the inhibition is 8.6%.

With `O=C(c1ccc(Cl)cc1)N1CCC(c2nc(-c3cccs3)no2)CC1`, the inhibition is 13.1%.

With `CCC(CC)C(=O)NCCNC(=O)C(CC)CC`, the inhibition is 10.5%.

As for `Cc1ccc(OCC(=O)N2CCN(C(=O)CCC3CCCC3)CC2)cc1`, the inhibition is 6.3%.

With `Cc1cc2c(c(=O)n1CCN(C)C)C(c1ccccc1Br)C(C#N)=C(N)O2` (stereo unspecified), the inhibition was 9.3%.

`COCCNC(=O)Nc1ccc2c(c1)N(C)C(=O)CS2`: the inhibition was 1.5%.

`O=C(c1cc2ccccn2n1)N1CCN(Cc2ccccc2)CC1`: the inhibition was 2.9%.

On to `Cc1onc(-c2ccccc2Cl)c1C(=O)Nc1ccc(-c2cn3cccnc3n2)cc1`, for which the inhibition was 4.9%.

Regarding `CCOC(=O)CN1CC23C=CC(O2)C(C(=O)O)C3C1=O` (stereo unspecified), the inhibition is 5.4%.

For the molecule `O=C(CSc1nnc(-c2cccnc2)n1-c1ccccc1)Nc1ccccn1`, the inhibition was 2.6%.

For the molecule `COc1ccc(OC)c(S(=O)(=O)NC2CCN(Cc3ccccc3)CC2)c1`, the inhibition is 6.7%.

As to `CC(C)(C)n1ncc2c(=O)n(CC(=O)N3CCCc4ccccc43)cnc21`, the inhibition was 4%.

Take `COc1ccc(-c2nnc(SCC(=O)N3CCOCC3)o2)cc1`: the inhibition was 3.7%.

On to `Cc1nn(Cc2ccccc2)c(C)c1CCC(=O)O`, for which the inhibition was 7.6%.

For the molecule `N#Cc1ccccc1NC(=O)c1ccccc1OCC(=O)NCc1ccco1`, the inhibition was 7%.

On to `COC(=O)c1ccc(NC(=O)COc2ccc(S(=O)(=O)NC(C)C)cc2)cc1`, for which the inhibition is -1.4%.

For the molecule `O=C1CC(c2ccco2)Cc2nc(N3CCN(Cc4ccc5c(c4)OCO5)CC3)ncc21` (stereo unspecified), the inhibition was 10.2%.

As for `Cc1noc(C)c1S(=O)(=O)N1CCC(C(=O)N(C)Cc2ccccc2)CC1`, the inhibition is -0.3%.

On to `CN(Cc1ccccc1)Cc1c(F)cccc1F`, for which the inhibition was 5.6%.

As for `CN1C(=O)CS(=O)c2ccc(C(=O)NC3CC3)cc21` (stereo unspecified), the inhibition is 10%.

For `CCc1c(C)nc2ncnn2c1N1CCC(C(=O)NCc2cccc(OC)c2)CC1`, the inhibition was 13%.

For the molecule `Cc1ccc(NC(=O)C2CCCN2S(=O)(=O)c2ccc3c(c2)CCC(=O)N3)cc1Cl` (stereo unspecified), the inhibition was 9%.

For the molecule `N#Cc1cc(Sc2ccccn2)c(Sc2ccccn2)cc1C#N`, the inhibition is 10.6%.

`CC(=O)Nc1nc2ccccc2n1CCOc1ccccc1`: the inhibition was 4.8%.

`O=C(C1CCCN(S(=O)(=O)c2cccc3cccnc23)C1)N1CCN(c2ccc(F)cc2)CC1` (stereo unspecified): the inhibition was 14.6%.

`O=c1c2ccccc2nc(SCc2nnc(-c3ccccc3)o2)n1-c1ccccc1`: the inhibition is 3.6%.

For `O=C(O)c1ccc(S(=O)(=O)c2ccccc2)cc1`, the inhibition was 8.6%.

As to `CC(=O)C(Sc1nc(-c2ccco2)nc2c1c(=O)n(C)c(=O)n2C)C(=O)N(C)C` (stereo unspecified), the inhibition is 6%.

For `COc1cccc(N2CCN(C3CC(=O)N(c4ccc(F)c(Cl)c4)C3=O)CC2)c1` (stereo unspecified), the inhibition was 7.6%.

For the molecule `O=C(c1ccc(-c2ccccc2)cc1)N1CCN(c2nc3ccccc3o2)CC1`, the inhibition is -3.8%.

As to `COc1cc(/C=N/n2cnnc2)ccc1OCCOc1ccccc1`, the inhibition was 2.9%.

On to `COc1ccc(OCc2nc(C#N)c(N3CCN(c4ccc(OC)cc4)CC3)o2)cc1`, for which the inhibition was 16.1%.

Regarding `O=S(=O)(NCCc1cn2ccccc2n1)c1cccs1`, the inhibition is 1.2%.

With `CC(=O)N1CCC(N(C(=O)Nc2ccc(C)c(C)c2)C2CCCC2)CC1`, the inhibition is 6.3%.

For `CC1Cc2ccccc2N1C(=O)C1CCCN(S(=O)(=O)c2cccc3nsnc23)C1` (stereo unspecified), the inhibition is 15.5%.

On to `O=C(CSCc1ccccc1)N1CCN(c2ccc(F)cc2)CC1`, for which the inhibition was 5.6%.

For the molecule `CSc1nc2c(c(=O)[nH]c(=O)n2C)n1C/C=C(\C)Cl`, the inhibition is 11.8%.

`O=C(Cn1ncc2c1-c1ccccc1OC2)N1CCN(c2ccccn2)CC1`: the inhibition is 16.3%.

Turning to `Cn1c(SCC(=O)N2CCOCC2)nnc1-c1ccccc1`, the inhibition was 3.9%.

Regarding `CCOc1cccc(-c2nnc3sc(-c4cc(OC)c(OC)cc4OC)nn23)c1`, the inhibition is 8.9%.

Turning to `CC(NC(=O)C(c1ccccc1)c1ccccc1)C(=O)O` (stereo unspecified), the inhibition is 10%.

Turning to `CN(CC(=O)NCCC1=CCCCC1)S(=O)(=O)c1ccc2c(c1)CCC(=O)N2`, the inhibition was 6.5%.

As to `Cc1csc(NC(=O)CSc2nnc(-c3ccncc3)o2)n1`, the inhibition was 13.3%.

Regarding `Cc1ccc(-c2nc(CS(=O)(=O)CC(=O)N3CC(C)CC(C)C3)c(C)o2)cc1` (stereo unspecified), the inhibition was 2.5%.

`CCC1(c2ccc(F)cc2)NC(=O)N(CC(=O)c2ccc[nH]2)C1=O` (stereo unspecified): the inhibition was 11.1%.

As to `Cc1ccc(-n2c(SCC(N)=O)nnc2-c2ccccn2)cc1`, the inhibition is 5.9%.

Consider `Cc1nc(CN2CCN(C(=O)c3ccc(Br)cc3)CC2)cs1`, for which the inhibition is 8.9%.

For the molecule `CC1(C)CC(=O)C2=C(C1)N(CC1CCCO1)C(=O)NC2(C(F)(F)F)C(F)(F)F` (stereo unspecified), the inhibition was 7.8%.

As to `COc1cc(/C=N/n2cnnc2)ccc1OCC(=O)N1CCOCC1`, the inhibition was 9.7%.

Consider `Cc1cc(C(=O)CSc2nncs2)c(C)n1-c1c(C)n(C)n(-c2ccccc2)c1=O`, for which the inhibition is 6.8%.

Turning to `COc1ccc(NC(=O)CSc2nnc(Cc3cccn3C)n2CCc2ccccc2)cc1OC`, the inhibition was 21.5%.

On to `Cc1oc(CC(C)C)cc1C(=O)Nc1ccc(C(=O)O)cc1`, for which the inhibition is -1.6%.

With `C=CCn1c(COc2ccccc2)nnc1SCc1ccc(C#N)cc1`, the inhibition is 5%.

With `O=C1C2CCCN2C(c2ccccc2)N1c1cccc(Cl)c1` (stereo unspecified), the inhibition is 2.8%.

Consider `COc1ccc(-c2ccc(-c3noc(-c4ccccc4C)n3)c(OC)n2)cc1`, for which the inhibition was 6.5%.

As for `CCCCn1c(Cl)nc2c1c(=O)n(C)c(=O)n2C`, the inhibition is 13.4%.

As to `CCOc1ccc(S(=O)(=O)Nc2nc3ccccc3nc2N2CCN(C)CC2)cc1`, the inhibition was 0.5%.

Regarding `O=C(c1cccnc1)N1CCN(C(=O)c2cccs2)CC1`, the inhibition is 4.7%.

As to `Cc1ccc(CC(=O)Nc2cccc(C)n2)cc1`, the inhibition was 6%.

In the case of `C=CCOC(=O)CCCC(=O)NC1CCCCC1`, the inhibition was 3.4%.

For the molecule `CCOC(=O)C1Cc2cc3c(cc2C1=O)CC(C(=O)OCC)C3=O` (stereo unspecified), the inhibition was 8.4%.
